# Reference: PubChem BioAssay
# Where “and” joins values, the source holds several entries; their conditions need not be identical. Equal entries are not always repeated. Records with an inconclusive call do not appear. Calls of active or inactive are those of the source.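 The calls were made as follows, unless noted: active = compounds killing one labelled cell type while sparing the other, by normalised counts and ratio limits, not self-fluorescent; inactive = the rest.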
# Columns and labels:
# [1] = stimulators of insulin release from INS-1E, primary screen, cell-based, 5 mM glucose, NPC library (AID 1117329;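 active = compound raises insulin release from rat beta cells at 5 mM glucose, no numeric limit stated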); conditions: rat INS-1E insulin secretion, at 10 µM, stronger effect = higher value
# [2] = growth inhibition of GSK3B-pretreated HCT116 cells – cell-based, CellTiter-Glo, 0.2 to 20 µM (AID 1117336;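 active = compounds lowering colon cancer cell viability after pretreatment blocking the GSK3B kinase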); conditions: HCT116 viability after GSK3B inhibitor, at 20 µM, stronger effect = higher value
# [3] = inhibition of endothelial tube formation, primary screen, imaging, VEGF stimulated, CD31 staining, tube area, NPC library (AID 1117340;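 active = compound that reduces growth-factor-driven endothelial tube area in a mixed cell culture, no cutoff stated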); conditions: VEGF-stimulated ADSC/ECFC co-culture, at 10 µM, stronger effect = higher value
# [4] = glucagon-like peptide 1 release enhancers, primary assay, NCI-H716 cell line, NPC library (AID 1117341;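 active = compound raises GLP1 secretion from the human gut endocrine cells, with no numeric limit stated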); conditions: NCI-H716 cells, at 10 µM, stronger effect = higher value
# [5] = HCT116 colon cancer cell growth inhibition, primary screen, CellTiter-Glo luminescence, NPC library (AID 1117342;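 active = compounds that lower survival of HCT116 colon cancer cells in the luminescence readout, no numeric limit stated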); conditions: at 20 µM (top of the series)
# [6] = CellTiter-Glo luminescent readout of SW480 viability loss, NPC library primary (AID 1117343;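 active = compounds that lower viability of the colon cancer cells in the luminescence readout, with no numeric limit stated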); conditions: CellTiter-Glo luminescence; at 20 µM (top of the series)
# [7] = decreased DLD-1 cellular survival, CellTiter-Glo luminescent readout, NPC compound collection, primary HTS (AID 1117346;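 active = compounds that lower survival of DLD-1 colon cancer cells in the luminescence readout, no cutoff given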); conditions: DLD-1 viability, CellTiter-Glo luminescence; at 20 µM (top of the series)
# [8] = biological target: 6-phosphogluconate dehydrogenase, decarboxylating (Homo sapiens) (UniProt P52209); assay: 6PGD enzyme inhibitors, primary screen, biochemical, human, recombinant enzyme, NADPH absorbance (AID 1159550;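 active = at least 20% inhibition of 6-phosphogluconate dehydrogenase activity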); conditions: recombinant 6PGD, NADPH absorbance 341 nm; at 10 µM; stronger effect = higher value
# [9] = differential killing of epithelial or mesenchymal cells, primary screen, imaging, PC-3E GFP, TEM4-18 mCherry, co-culture (AID 1345086); conditions: imaging cell counts, at 1 µM; for red/green cell ratio (normalised): actives lie on both sides, counts scaled to control wells, 1 = unselective;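 as to all read-outs here: cells exposed to compound for 72 h before imaging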;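 as to red/green cell ratio (normalised): normalised mesenchymal count divided by normalised epithelial count so high means epithelial killing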
# [10] = test system: Aerobactin synthetase IucA (Klebsiella pneumoniae); assay: IucA aerobactin synthetase inhibitors, biochemical, Tocris library, absorbance (AID 1345561; call rule not given here;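 also: 100% = enzyme without compound and 0% = no enzyme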); conditions: purified IucA enzyme assay, absorbance (OD) read-out; stronger effect = lower value;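 tested at 8 µM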
# [11] = growth inhibition of DIPG glioma cells, dose response, cell-based, SU-DIPG-XVII, MIPE5.0, CellTiter-Glo, qHTS (AID 1347060; cut-off not given, nearly all actives have AC50 up to about 26 µM;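 as to AC50: cells exposed to compound for 48 hours before viability readout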); conditions: SU-DIPG-XVII viability, CellTiter-Glo ATP luminescence
# [12] = growth inhibition of DIPG glioma cells, dose response, cell-based, SU-DIPG-XIII, MIPE5.0, CellTiter-Glo, qHTS (AID 1347064; cut-off not given, nearly all actives have AC50 up to about 23 µM;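 as to AC50: cells exposed to compound for 48 hours before the viability read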); conditions: SU-DIPG-XIII viability, CellTiter-Glo ATP luminescence
# [13] = growth inhibition of DIPG glioma cells, dose response, cell-based, SU-DIPG-XIII, MIPE4.0, CellTiter-Glo, qHTS (AID 1347061; cut-off not given, nearly all actives have AC50 up to about 37 µM;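 also: cells exposed to compound for 48 hours before readout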); conditions: SU-DIPG-XIII viability, CellTiter-Glo ATP luminescence
# [14] = growth inhibition of DIPG glioma cells, dose response, cell-based, JHH-DIPG-1, MIPE4.0, CellTiter-Glo, qHTS (AID 1347062; cut-off not given, nearly all actives have AC50 up to about 27 µM); conditions: JHH-DIPG-1 viability, CellTiter-Glo ATP luminescence
# [15] = growth inhibition of DIPG glioma cells, dose response, cell-based, SU-DIPG-IV, MIPE4.0, CellTiter-Glo, qHTS (AID 1347063; cut-off not given, nearly all actives have AC50 up to about 30 µM;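 also: compound exposure lasted 48 hours before the viability readout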); conditions: SU-DIPG-IV viability, CellTiter-Glo ATP luminescence
# [16] = measured here: epithelial PC-3E GFP cell survival
# [17] = measured here: mesenchymal TEM4-18 mCherry cell survival
# 6-phosphogluconate dehydrogenase, decarboxylating (Homo sapiens), sequence (P52209 whole entry, looked up): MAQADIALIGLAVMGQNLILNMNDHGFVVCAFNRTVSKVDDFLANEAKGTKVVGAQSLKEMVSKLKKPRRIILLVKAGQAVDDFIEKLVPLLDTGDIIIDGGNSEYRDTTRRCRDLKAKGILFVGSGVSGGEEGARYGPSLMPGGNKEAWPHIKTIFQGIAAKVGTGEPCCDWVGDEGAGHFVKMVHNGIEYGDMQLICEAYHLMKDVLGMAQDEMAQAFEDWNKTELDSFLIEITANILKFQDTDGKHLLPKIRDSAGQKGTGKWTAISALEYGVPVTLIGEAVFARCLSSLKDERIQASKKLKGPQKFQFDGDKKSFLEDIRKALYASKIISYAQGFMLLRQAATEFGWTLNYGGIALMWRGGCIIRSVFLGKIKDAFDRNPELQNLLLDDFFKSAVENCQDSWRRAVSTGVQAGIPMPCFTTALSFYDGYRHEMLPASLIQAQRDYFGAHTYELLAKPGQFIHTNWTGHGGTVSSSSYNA
Compound,insulin secretion stimulation [1],viability decrease [2],tube area decrease [3],GLP1 secretion stimulation [4],inhibition of viability [5],viability decrease (inhibition) [6],viability decrease (inhibition) [7],inhibition [8],red/green cell ratio (normalised) [9],"normalised cell number [9, 16]","normalised cell number [9, 17]",remaining activity [10],AC50 [11],AC50 [12],outcome [11],outcome [13],outcome [14],outcome [15],outcome [12]
COC(=O)Nc1nc2ccc(C(=O)c3cccs3)cc2[nH]1,-0.3% (inactive),69.2% (active),105% (active),-3.1% (inactive),60.8% (active),22.9% (inactive),58.6% (active),-7.55% (inactive),1.09 (inactive),0.15,0.17,122% (inactive),148 nM (active),833 nM (active),–,–,–,–,–
CC1=NN(c2ccccc2)C(=O)C1,-2.2% (inactive),10.2% (inactive),6.7% (inactive),3.5% (inactive),2.1% (inactive),33.2% (inactive),12.2% (inactive),13.6% (inactive),0.88 (inactive),1.15,1.01,85.6% (inactive),–,–,inactive,inactive,inactive,inactive,inactive
Nc1c(Br)cc(Br)cc1CNC1CCC(O)CC1 (configuration not stated),4.7% (inactive),33.6% (inactive),20.4% (inactive),-1.7% (inactive),34.3% (inactive),11.2% (inactive),14% (inactive),-12.9% (inactive),0.72 (inactive),1.16,0.84,105% (inactive),–,–,–,–,–,–,–
Cc1ccc(C(=O)Nc2ccc(S(=O)(=O)O)c3cc(S(=O)(=O)O)cc(S(=O)(=O)O)c23)cc1NC(=O)c1cccc(NC(=O)Nc2cccc(C(=O)Nc3cc(C(=O)Nc4ccc(S(=O)(=O)O)c5cc(S(=O)(=O)O)cc(S(=O)(=O)O)c45)ccc3C)c2)c1,1.6% (inactive),-23.9% (inactive),6% (inactive),36.3% (active),-17.7% (inactive),-22.7% (inactive),8.3% (inactive),27.5% (active),1.23 (inactive) and 0.9 (inactive),0.96 and 1.07,1.17 and 0.97,38.8% (active),14400 nM (active),–,–,–,–,–,inactive
CCN(CC)CCOC(=O)C(c1ccccc1)C1CCCCC1 (configuration not stated),18.2% (inactive),-99.4% (inactive),14.5% (inactive),2.9% (inactive),25% (inactive),36.2% (inactive),48.4% (inactive),9.92% (inactive),0.94 (inactive),0.95,0.89,–,–,–,–,–,–,–,–
Fc1ccc(C(c2ccc(F)cc2)N2CCN(C/C=C/c3ccccc3)CC2)cc1,2.65% (inactive),108% (active),21.4% (inactive),0.7% (inactive),107% (active),125% (active),99.7% (active),16.5% (inactive),1.11 (inactive),0.86,0.95,105% (inactive),–,–,–,inactive,–,–,–
NCCCC(=O)O,-0.7% (inactive),3.2% (inactive),12% (inactive),1.6% (inactive),1.3% (inactive),10.4% (inactive),0.95% (inactive),15.9% (inactive),0.83 (inactive),1.17,0.97,–,–,–,–,–,–,–,–
CCCCC(CC)CN1CN(CC(CC)CCCC)CC(C)(N)C1 (configuration not stated),6.1% (inactive),79.6% (active),16% (inactive),53.9% (active),102% (active),145% (active),105% (active),-10.4% (inactive),1.02 (inactive),0.84,0.85,–,–,–,–,–,–,–,–
N[C@@H](CCC(=O)N[C@@H](CS)C(=O)NCC(=O)O)C(=O)O,-0.3% (inactive),-46.1% (inactive),16.9% (inactive),-3.8% (inactive),5.53% (inactive),8.1% (inactive),-4.3% (inactive),0.532% (inactive),1.12 (inactive),0.76,0.85,–,–,–,–,–,–,–,–
CSc1ccc2c(c1)C(N1CCN(C)CC1)Cc1ccccc1S2 (configuration not stated),30.7% (active),111% (active),61.8% (active),19.2% (inactive),113% (active),132% (active),102% (active),-11.1% (inactive),1.1 (inactive),0.72,0.79,107% (inactive),–,–,–,–,–,–,–
CCC(=O)O[C@H]1[C@H](O[C@@H]2[C@@H](C)[C@H](O[C@H]3C[C@@](C)(OC)[C@@H](O)[C@H](C)O3)[C@@H](C)C(=O)O[C@H](CC)[C@@](C)(O)[C@H](O)[C@@H](C)C(=O)[C@H](C)C[C@@]2(C)O)O[C@H](C)C[C@@H]1N(C)C,-1.7% (inactive),-28.1% (inactive),5.5% (inactive),-0.1% (inactive),3.15% (inactive),13.9% (inactive),-12.4% (inactive),1.5% (inactive),1.04 (inactive),1.08,1.12,–,–,–,–,–,–,–,–
Cc1nc2sccn2c(=O)c1CCN1CCC(=C(c2ccc(F)cc2)c2ccc(F)cc2)CC1,2% (inactive),86.2% (active),28.7% (inactive),10.9% (inactive),90.6% (active),133% (active),105% (active),13.5% (inactive),1.18 (inactive),1.16,1.38,122% (inactive),–,–,–,–,–,–,–
O=c1c(O)c(-c2ccc(O)c(O)c2)oc2cc(O)cc(O)c12,-2.9% (inactive),81.4% (active),42.7% (active),5.9% (inactive),4.5% (inactive),70.2% (active),46.2% (inactive),26.1% (active),0.91 (inactive),1.15,1.04,113% (inactive),–,–,inactive,–,–,–,inactive
CN(C)CCCN1c2ccccc2Sc2ccccc21,14.5% (inactive),-76.1% (inactive),12.3% (inactive),9.2% (inactive),39.3% (inactive),95.8% (active),14.3% (inactive),6.03% (inactive),1.19 (inactive),1.03,1.24,–,–,–,–,–,–,–,–
COc1ccc(CCN2CCC(Nc3nc4ccccc4n3Cc3ccc(F)cc3)CC2)cc1,5.85% (inactive),108% (active),98.1% (active),14% (inactive),112% (active),129% (active),100% (active),14.2% (inactive),1.02 (inactive),1.09,1.11,97.7% (inactive),–,–,–,–,–,–,–
Cc1nnc(SCC2=C(C(=O)O)N3C(=O)[C@@H](NC(=O)Cn4cnnn4)[C@H]3SC2)s1,-1.7% (inactive),3.2% (inactive),10.5% (inactive),2.7% (inactive),1.2% (inactive),4.8% (inactive),-22.3% (inactive),1.44% (inactive),0.96 (inactive),1.16,1.12,–,–,–,–,–,–,–,–
C#CCN(C)Cc1ccccc1,4.5% (inactive),23.6% (inactive),3.1% (inactive),2.3% (inactive),2.23% (inactive),-22.7% (inactive),2.6% (inactive),0.126% (inactive),1.02 (inactive),1.04,1.05,–,–,–,–,–,–,–,–
C[C@](N)(Cc1ccc(O)c(O)c1)C(=O)O,1.8% (inactive),17.5% (inactive),1.4% (inactive),0.4% (inactive),5.03% (inactive),-10% (inactive),0.1% (inactive),-6.99% (inactive),1.05 (inactive),0.98,1.03,110% (inactive),–,–,inactive,inactive,–,inactive,–
CC(C)N=C(N)/N=C(\N)Nc1ccc(Cl)cc1,-3.1% (inactive),14.7% (inactive),1.9% (inactive),5.1% (inactive),13.5% (inactive),67.6% (active),27.1% (inactive),2.42% (inactive),1.08 (inactive),1.11,1.2,–,–,–,–,–,–,–,–
CC(C)NCC(O)c1ccc2ccccc2c1 (configuration not stated),9.8% (inactive),6.6% (inactive),-11.2% (inactive),1.5% (inactive),26.4% (inactive),20.9% (inactive),19.4% (inactive),8.21% (inactive),1.02 (inactive),1.05,1.07,94.1% (inactive),–,–,–,–,–,–,–
CCCCc1nc(Cl)c(CO)n1Cc1ccc(-c2ccccc2-c2nn[nH]n2)cc1,0.1% (inactive),-41.3% (inactive),11.8% (inactive),1.1% (inactive),-10.5% (inactive),28.5% (inactive),-22.4% (inactive),-22.5% (inactive),1.09 (inactive),1.34,1.46,–,–,–,–,–,–,–,–
COc1ccc2[nH]cc(CCNC(C)=O)c2c1,-2.5% (inactive),-6.45% (inactive),-3.4% (inactive),4.5% (inactive),-6.9% (inactive),20.8% (inactive),7.55% (inactive),6.51% (inactive),1.02 (inactive),0.84,0.86,102% (inactive),–,–,inactive,inactive,inactive,–,inactive
Cc1scc2c1N(C(=O)CN1CCN(C)CC1)c1ccccc1NC2=O,4% (inactive),-15.9% (inactive),-6.3% (inactive),-2.6% (inactive),-4.6% (inactive),2% (inactive),1.4% (active),10.3% (inactive),1.05 (inactive),0.88,0.92,94.5% (inactive),–,–,–,–,–,–,–
CS(=O)(=O)Nc1ccc([N+](=O)[O-])cc1Oc1ccccc1,0.6% (inactive),7.2% (inactive),11.6% (inactive),0.1% (inactive),15% (inactive),10.5% (inactive),17.8% (inactive),11.1% (inactive),0.96 (inactive),1.05,1.01,111% (inactive),–,–,inactive,inactive,inactive,–,inactive
Cc1cc(C(C)(C)C)c(O)c(C)c1CC1=NCCN1,2.1% (inactive),5.6% (inactive),-3.7% (inactive),4.3% (inactive),20.6% (inactive),-4.2% (inactive),-0.8% (inactive),6.36% (inactive),0.88 (inactive),1.08,0.96,99.4% (inactive),–,–,inactive,inactive,–,inactive,inactive
